VP16 counter: counter-screen for ROR gamma inhibitors: Gal4-VP16 reporter; AID 2546; actives 3.5% (n = 310,000); Drosophila S2 Gal4-VP16 UAS-luciferase, luminescence, 20 h; Potency, µM (highest dose often 53.6 µM), hits mostly inhibitors;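 also: Gal4-VP16 expression switched on by copper sulfate through the metallothionein promoter; nearly all actives have a fitted effect of over 50% in size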
MCF10A rerep: induces DNA re-replication in MCF 10a normal breast cells; AID 624296; MCF 10A DNA re-replication, Hoechst nuclear intensity, 48 h; actives 2.9% (n = 350,000); Potency, µM (top dose mostly 46.1 µM), most hits filed as activators; also: nearly all actives have a fitted effect of over 50% in size
ELG1 repair inh: inhibitors of ELG1-dependent DNA repair in HEK293T cells; HEK293T ELG1-luciferase reporter, luminescence, 16 h; DNA damage induced by 5-fluorouridine; Potency, µM (titrated, usually from 46.1 µM), usual class: inhibitors; actives 2.3% (n = 330,000); also: nearly all actives have a fitted effect of over 55% in size
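5-Fluorouridine DNA damage + compound/DMSO, 2,000 cells/well, 16 h, 37 °C/5% CO2. ONE-Glo, 30 min RT, luminescence. Readout = decrease in reporter signal.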
RORgamma inh: blocks mouse ROR gamma transcriptional activity. P51450. Drosophila S2 Gal4-RORgamma UAS-luciferase reporter, 20 h. Potency, µM (series often up to 53.6 µM), actives largely listed as inhibitors. actives 5.4% (n = 310,000). AID 2551; also: nearly all actives have a fitted effect of over 60% in size
Target sequence (P51450 whole entry, looked up, the tested form may be a part): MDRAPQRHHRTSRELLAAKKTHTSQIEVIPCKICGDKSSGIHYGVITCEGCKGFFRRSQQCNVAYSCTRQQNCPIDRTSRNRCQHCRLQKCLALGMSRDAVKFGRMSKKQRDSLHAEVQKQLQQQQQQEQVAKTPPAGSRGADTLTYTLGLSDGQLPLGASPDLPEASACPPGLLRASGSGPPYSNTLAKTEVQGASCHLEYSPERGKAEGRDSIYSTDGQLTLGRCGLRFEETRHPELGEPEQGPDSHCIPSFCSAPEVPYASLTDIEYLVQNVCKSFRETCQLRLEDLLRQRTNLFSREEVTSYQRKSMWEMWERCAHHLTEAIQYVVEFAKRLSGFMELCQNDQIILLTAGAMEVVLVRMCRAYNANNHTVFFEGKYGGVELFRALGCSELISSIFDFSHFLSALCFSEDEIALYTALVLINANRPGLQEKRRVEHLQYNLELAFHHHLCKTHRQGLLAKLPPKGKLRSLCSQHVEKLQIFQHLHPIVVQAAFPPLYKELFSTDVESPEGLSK
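Schneider cells (Drosophila), stable Gal4 DBD–ROR gamma + UAS-luc; 1 hr cmpd preincubation; Cu2+ induction 700 uM final; 20 hr ambient; luminescence.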
SW480 rereplic: inducers of DNA re-replication in SW480 colon cancer cells; SW480 DNA re-replication, Hoechst DNA content imaging, 48 h; actives 1.8% (n = 340,000); Potency, µM (series often up to 46.1 µM), actives largely listed as activators; also: nearly all actives have a fitted effect of over 55% in size
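DNA re-replication was detected as more nuclei of elevated Hoechst intensity after 48 hr exposure to compound (23 nL pinned per well of 250 cells).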
Large screens that a line does not name were inactive. Most compounds without a hit are left out; they make up all but 10% or so of the library. Calls follow the shape of the dose curve; as a rule, active = well fitted curve in the direction sought with a large enough effect; inconclusive = small, poorly fitted or top-dose-only effect, or another doubt; inactive = no such curve, though single readings can be large; an effect the other way counts as inactive or inconclusive.

COc1ccc(S(=O)(=O)/N=C2/NC(=O)/C(=C/c3ccco3)S2)cc1	none
Cc1cc2c(cc(C(=O)OCC(=O)NCc3cccs3)n2C(C)C)o1	MCF10A rerep 2.9µM, SW480 rereplic 8.2µM (no result: VP16 counter)
Cc1noc(C)c1S(=O)(=O)N(C)C[C@H]1Oc2ccc(NC(=O)NC3CCCCC3)cc2C(=O)N([C@H](C)CO)C[C@@H]1C	MCF10A rerep inconclusive (no result: VP16 counter, RORgamma inh)
CC1CCN(C(=O)Cn2cnc3c2c(=O)n(C)c(=O)n3C)c2ccccc2S1 (stereo unspecified)	none
Cc1cc(C)c2c(N)c(C(=O)c3ccc(Cl)cc3)sc2n1	ELG1 repair inh inconclusive
CCOC(=O)SC1=N/C(=C\c2ccc(N(C)C)cc2)C(=O)S1	VP16 counter inconclusive, ELG1 repair inh inconclusive, RORgamma inh 13µM
COc1ccc(C2CC(=O)N(C)c3ccccc3S2)cc1OC (stereo unspecified)	VP16 counter inconclusive, MCF10A rerep inconclusive, ELG1 repair inh inconclusive, RORgamma inh 7.9µM
CC(C)(C)c1ccc(/C=C/C(=O)N2CCc3ccccc3C2)cc1	VP16 counter 1µM, RORgamma inh inconclusive
O=C(NC(=S)Nc1ccc(Cl)cc1)c1ccccc1	VP16 counter inconclusive, ELG1 repair inh inconclusive, RORgamma inh 20µM
COc1ccccc1NC(=O)c1ccc([N+](=O)[O-])o1	MCF10A rerep inconclusive, SW480 rereplic 7.3µM (no result: VP16 counter, ELG1 repair inh, RORgamma inh)
CN(C)c1ccc(C(=O)OCC(=O)NC2CCCCCC2)cc1	none
Nc1nnnn1CC(=O)N/N=C/c1cc([N+](=O)[O-])ccc1O	ELG1 repair inh inconclusive
CC(=O)OCC1OC(Oc2cc(OC(C)=O)c3c(=O)cc(-c4ccc(OC(C)=O)c(OC(C)=O)c4)oc3c2)C(OC(C)=O)C(OC(C)=O)C1OC(C)=O (stereo unspecified)	VP16 counter 16µM, RORgamma inh 25µM (no result: MCF10A rerep, ELG1 repair inh, SW480 rereplic)
Cc1ccc(C2C(C(=O)c3cc4ccccc4o3)=C(O)C(=O)N2CCN2CCOCC2)cc1 (stereo unspecified)	MCF10A rerep 20.6µM
O=[N+]([O-])c1ccc(/C=N/N=C/c2ccc([N+](=O)[O-])o2)o1	VP16 counter 4.5µM, MCF10A rerep 2.6µM, ELG1 repair inh inconclusive, RORgamma inh 1.1µM
CCn1cc(CNc2nc3nonc3nc2N2CCCCC2)cn1	VP16 counter inconclusive, RORgamma inh 7.1µM
Cc1ccc(/C=C2\CC(C)CC3=C2NC(=S)NC3c2ccc(C)cc2)cc1 (stereo unspecified)	VP16 counter inconclusive, MCF10A rerep inconclusive, RORgamma inh 3.2µM
CSCC[C@@H](C(=O)NCCCCCCCCCCC(=O)N1CCN(C(=O)OC(C)(C)C)CC1)n1cc(CCO)nn1	ELG1 repair inh 18µM (no result: VP16 counter, RORgamma inh)
COc1ccc(/C=N/NC(=O)c2ccn[nH]2)cc1Cn1cc([N+](=O)[O-])cn1	ELG1 repair inh inconclusive
Cc1ccc(/C=N/NC(=O)c2csc(C)c2)o1	ELG1 repair inh inconclusive
CC(Sc1nnc(Cc2cccs2)n1C)C(=O)Nc1ccc(C(N)=O)cc1 (stereo unspecified)	none (no result: VP16 counter, RORgamma inh)
CC(C)CCSc1nc(N2CCOCC2)c2c(c1C#N)CC(C)(C)OC2	MCF10A rerep inconclusive, ELG1 repair inh 12µM
CCOc1ccc(S(=O)(=O)/N=C(/c2ccccc2)N(C)C)cc1	none
Cc1ccc(OCCSc2nc(NC(C)C)nc(NC(C)C)n2)cc1	VP16 counter inconclusive, MCF10A rerep 13µM, RORgamma inh inconclusive
CC1CCC2(CC1)NC(=O)N(CC(=O)Nc1cccc(C#N)c1)C2=O (stereo unspecified)	none (no result: VP16 counter, RORgamma inh)
CC(=O)c1cccc(NC(=O)COc2ccccc2)c1	ELG1 repair inh inconclusive (no result: VP16 counter)
CN(CCc1ccccn1)C(=O)CCC1CCCN(C(=O)c2n[nH]c3c2CCCC3)C1 (stereo unspecified)	RORgamma inh inconclusive
C/C(=N\NC(=O)c1c(Cl)cnn1C)c1cccc(NC(=O)COc2ccccc2)c1	MCF10A rerep 16µM, ELG1 repair inh inconclusive
CCCC(=O)Nc1ccc(-c2nc3cc(C)ccc3o2)cc1	VP16 counter 2.8µM, ELG1 repair inh inconclusive, RORgamma inh 4µM
O=C(NC(=S)Nc1ccc(N2CCOCC2)cc1)c1ccccc1	VP16 counter inconclusive, ELG1 repair inh inconclusive, RORgamma inh 8.9µM
CN(C)c1ccc(/C=N/NC(=O)C(O)(c2ccccc2)c2ccccc2)o1	VP16 counter 11µM, MCF10A rerep inconclusive, RORgamma inh 8.9µM, SW480 rereplic inconclusive
O=C(Nc1ccc(CN2CCOCC2)cc1)c1ccc(-c2cccc([N+](=O)[O-])c2)o1	ELG1 repair inh 13µM
COCCN1C=C(C(=O)OC)C(c2ccc(Cl)cc2)C(C(=O)OC)=C1	MCF10A rerep 16µM, SW480 rereplic 9.2µM
Cc1cc(NC(=O)CCC(=O)N(Cc2cccs2)C(C)(C)C(=O)NC2CCCCC2)no1	none
COc1ccc(OC)c(-n2c(-c3cccc(O)c3)n[nH]c2=S)c1	none (no result: VP16 counter)
CC(=O)Nc1cc(OC(C)=O)c2nonc2c1OC(C)=O	VP16 counter inconclusive, MCF10A rerep inconclusive, ELG1 repair inh inconclusive, RORgamma inh 11.2µM, SW480 rereplic 2.91µM
O=C(COC(=O)c1c2c(nc3ccccc13)/C(=C/c1ccco1)CC2)NC1CCCC1	MCF10A rerep 7.31µM, ELG1 repair inh inconclusive, SW480 rereplic 13µM
COc1ccc(N2C3=C(CC4=C2CC(C)(C)CC4=O)C(=O)CC(C)(C)C3)cc1	ELG1 repair inh inconclusive
CC(C)C[C@H](NC(=O)c1nc[nH]c1C(=O)NC(c1ccccc1)c1ccccc1)C(=O)OC(C)(C)C	VP16 counter 3.5µM, MCF10A rerep inconclusive, ELG1 repair inh inconclusive, RORgamma inh 0.71µM, SW480 rereplic inconclusive
COc1ccc(C(=O)NC(=S)NCc2cccnc2)cc1Br	VP16 counter inconclusive, ELG1 repair inh inconclusive, RORgamma inh inconclusive, SW480 rereplic inconclusive
COc1ccc(-c2nc(CNS(=O)(=O)c3cc(OC)ccc3OC)cs2)cc1	ELG1 repair inh 16.4µM
COc1cc(OC)cc(C(=O)OC/C(O)=C(\C#N)c2nc3ccccc3[nH]2)c1	VP16 counter 18µM, MCF10A rerep 21µM, RORgamma inh 6.3µM, SW480 rereplic inconclusive
NC(=O)Nc1n[nH]c(-c2ccccc2)n1	ELG1 repair inh inconclusive
CCC(C)(C)NC(=O)C(c1ccc(OC)cc1)N(C(=O)CCC(=O)Nc1cc(C)on1)c1ccc2c(c1)OCO2 (stereo unspecified)	none
Cc1cc(C(=O)N2CCN(c3ccc([N+](=O)[O-])cc3)CC2)co1	none
CC[C@H](CO)Oc1cc(NCc2ccc(Cl)c(Cl)c2)c2ncn(C(C)C)c2c1	MCF10A rerep 20.6µM, ELG1 repair inh inconclusive (no result: VP16 counter, RORgamma inh)
Cc1cccc(NC(=S)NCc2ccco2)c1C	VP16 counter 11µM, RORgamma inh 7.9µM
N#CC(=C(O)CN1CCN(c2ccccc2F)CC1)c1nc(-c2ccccc2)cs1	SW480 rereplic inconclusive (no result: VP16 counter, ELG1 repair inh, RORgamma inh)
Cc1[nH]n(C(N)=S)c(=O)c1N=Nc1cc(C(F)(F)F)ccc1Cl	VP16 counter inconclusive, MCF10A rerep inconclusive, RORgamma inh 0.56µM
O=C(NCc1ccc(F)cc1)C(=O)NCC1OCCN1C(=O)c1cccs1 (stereo unspecified)	none
CCOC(=O)c1ccc(NC(=O)Cn2ncc(Cl)c(Cl)c2=O)cc1	VP16 counter 10µM, MCF10A rerep 2.6µM, ELG1 repair inh inconclusive, RORgamma inh inconclusive, SW480 rereplic 2.6µM
Nc1nccnc1C(=O)OCC(=O)C12CC3CC(CC(C3)C1)C2	none (no result: VP16 counter, RORgamma inh)

High-throughput results (PubChem BioAssay)
